# Source: PubChem BioAssay AID624483 (NMMLSC, 2012)
# Hit rate of the full screen: of about 360,000 compounds, about 11,000 (3.1%) were called active. Another 2% or so got no clear call; they are omitted. The full list was thinned out, with actives kept by preference. Unmarked numbers belong to inactive results. Cut-off read from the data, not from the text of the source: active = fluorescence intensity above about 16000; inconclusive = no clear call, values can overlap the other calls; inactive = below that.
# Assay: compound fluorescence in toxin protease inhibitor counterscreen, primary screen, artefact control for toxin protease inhibitor project, biochemical, multiplex microsphere, HTS (AID 624483)
# Details: compound autofluorescence counterscreen, microsphere flow cytometry; active compounds read high
row,SMILES,fluorescence intensity
1,CC1(C)CC(=O)C/C(=N\NC(=O)c2cccs2)C1,2600
2,CCCCN1CC(N2CCN(Cc3cccc(C)c3)CC2)CS1(=O)=O (stereo unspecified),6580
3,Cn1c(=O)c2cc(NC(=O)NCCc3cccs3)ccc2n1Cc1cccc(C(F)(F)F)c1,3800
4,Cc1ccc(CNC(=O)CCNS(=O)(=O)c2ccc(Br)s2)cc1,3440
5,CCCNC(=O)C1(C)CCN(Cc2ccc(Cl)c(Cl)c2)C1 (stereo unspecified),4070
6,O=C(CCN1C(=O)[C@H]2CC=CC[C@H]2C1=O)NCc1nc(-c2ccccc2)no1,4420
7,CC1(C(=O)NS(=O)(=O)c2ccccc2)CCN1C(=O)C1CCCCC1 (stereo unspecified),3660
8,Cc1ccc(NC(=O)Nc2ccc3oc(C)nc3c2)cc1,4170
9,Cc1nn(Cc2ccccc2)c(C)c1NS(=O)(=O)c1ccccc1,5640
10,CN(C)/C=C(\C#N)C(=O)c1cccnc1Oc1ccc(F)cc1F,24800 (active)
11,CCOC(=O)N1CCN(C(=O)COc2ccc3oc4c(c3c2)CCCC4)CC1,4590
12,COc1ccccc1CNC(=O)C1CCN(S(C)(=O)=O)CC1,8350
13,CCOC(=O)c1c(-c2ccccc2)oc2ccc(OCC(=O)NN)cc12,3330
14,O=C(c1cc(COc2ccc(F)cc2F)on1)N1CCOCC1,6230
15,N=c1c2c3c(sc2nc2n1CCCCC2)CCCC3,2860
16,COc1ccc(CCNC(=O)Nc2ccc3c(c2)c(=O)n(C)n3C)cc1OC,3460
17,COc1cccc(C(NC(C)=O)c2nc(-c3ccccc3OC)cs2)c1 (stereo unspecified),3680
18,CC(C)c1ccc(NC(=O)NC2CCCCC2)cc1,10400
19,CC1(C(=O)OCC(=O)Nc2ncc(Cl)cc2Cl)CC1(Cl)Cl (stereo unspecified),4330
20,CSc1cccc(NC(=O)C2CCCN2S(=O)(=O)c2ccc3c(c2)CCC(=O)N3)c1 (stereo unspecified),22100 (active)
21,CC(=O)Nc1ccc(NC(=O)c2ccc3c(c2)C(=O)N(c2ccccc2C)C3=O)cc1,3300

row,SMILES,fluorescence intensity
1,O=C(COc1ncnc2ccccc12)NC(=O)NCc1ccccc1,16500 (active)
2,CCCCN1C(=O)C(CC(=O)NCc2cccs2)CC(C(=O)N2CCCCCC2)=C1C (stereo unspecified),5770
3,COc1ccc(NC(=O)C2Cc3c(-c4ccc(Cl)cc4)ccnc3O2)cc1 (stereo unspecified),3760
4,CCOC(=O)c1cc(-c2nnc(-c3cc(OC)c(OC)c(OC)c3)o2)c(C)nc1C,3800
5,Cc1cccc(NC(=S)N2CCC(O)CC2)c1C,4400
6,CCCCN(C=O)c1c(CC)nc2c(OCc3ccccc3C(=O)OC)cccn12,4040
7,Cc1cccc(OCCNC(=O)CSc2ccc(C(F)(F)F)cc2[N+](=O)[O-])c1,2620
8,C=CCn1c(CNC(=O)c2ccco2)nnc1SCC(=O)c1ccc(OC)cc1,3770
9,CCOC(=O)C1(S(=O)(=O)c2ccccc2)CCN(Cc2ccccc2)CC1,25000 (active)
10,O=C(N/N=C/c1sc(N2CCCCC2)nc1-c1cccs1)c1cccnc1,16400 (active)
11,Oc1ccc(-n2nnnc2SCc2c(F)cccc2Cl)cc1,3260
12,CC(=O)NCC(=O)N1CCC(n2nccc2NC(=O)CCCc2ccccc2)CC1,6400
13,Cc1c(C)c2c(OCC(=O)N[C@@H](C(=O)O)c3ccccc3)cc3c(c2oc1=O)CCC(C)(C)O3,6410
14,Cc1ccc(-c2c[n+](CC(=O)Nc3ccccc3)c3n2CCC3)cc1,3860
15,CCOc1cccc(-c2nn3c(-c4ccccn4)nnc3s2)c1,16800 (active)
16,O=C(NC(c1ccc(-c2ccccc2)cc1)c1cnccn1)C1CCN(CCOc2ccc(Cl)cc2Cl)CC1 (stereo unspecified),4380
17,CCOC(=O)CC1=C(C(=O)OCC)C2(C(=O)N1)C(C(=O)OC)=C(N)Oc1ccccc12 (stereo unspecified),4280
18,CCCCCCCCN1C(=O)[C@H](CC(=O)NCC23CC4CC(CC(C4)C2)C3)C[C@@]2(C(=O)OC)CCCCC=C12,5660
19,Cc1cnc(NC(=O)C2CCCC2)s1,3280
20,COc1cc(C2C(C(=O)OCCC#N)=C(C)NC3=C2S(=O)(=O)c2ccccc23)cc(OC)c1OC (stereo unspecified),9630
21,COc1cccc(NC(=O)Nc2ccc(F)cc2)c1,3940

row,SMILES,fluorescence intensity
1,CN(Cc1ccccc1)c1nc2c(c(=O)[nH]c(=O)n2C)n1CCSc1nc2ccccc2[nH]1,3450
2,CCCS(=O)(=O)NC(=O)C1(C)CCCN(C(=O)c2cc(C)on2)C1 (stereo unspecified),3970
3,C=CCN(CC=C)C(=O)CN1C(=O)c2ccccc2C1=O,16300 (active)
4,CCCCn1nnnc1C(c1ccccc1)N1CCN(c2ccccc2OC)CC1 (stereo unspecified),4370
5,CN(C)C(=O)c1cccc(-c2cnc3c(NC=O)cc(-c4ccc(C(=O)N5CCOCC5)cc4)cn23)c1,3080
6,Cc1ccc(N(CC(=O)Nc2cccc(N(C)S(C)(=O)=O)c2)S(C)(=O)=O)cc1,24500 (active)
7,CC1(C)C(=O)C2(CCCCC2)C(=O)OC1c1cccs1 (stereo unspecified),20700 (active)
8,CCOC(=O)N1CCN(C(=O)c2cn(C)c3ccc(S(=O)(=O)N(CC)CC)cc3c2=O)CC1,2950
9,Clc1cccc(Cc2c(-c3cccc(Cl)c3)nc3ccc(Cl)cn23)c1,8680
10,CSCCC(NS(=O)(=O)c1ccc2c(c1)oc(=O)n2C)C(=O)NCc1ccccc1 (stereo unspecified),4490
11,CCOC(=O)N1CCN(C(=O)c2cnc3n(c2=O)CCS3)CC1,2800
12,O=C(Nc1cc(Br)ccc1F)c1nc[nH]c1C(=O)NCc1ccccc1,4670
13,Cc1ccc(NC(=O)[C@H](Cc2ccccc2)NC(=O)CC[C@H]2O[C@@H](n3ccc(=O)[nH]c3=O)[C@H](O)[C@@H]2O)cc1C,5530
14,COCCOC(=O)C1=C(C)NC(=O)CC1c1cc2c(cc1Br)OCO2 (stereo unspecified),22200 (active)
15,O=C(/C=C\NCC(=O)c1ccccc1)c1ccccc1,21800 (active)
16,Cc1ccc(S(=O)(=O)N2CCN(C)CC2)cc1C(=O)NC1CCCCC1,4410
17,CCCCCCN1CCN(C2CN(Cc3cn(Cc4ccc(F)cc4)nn3)S(=O)(=O)C2)CC1 (stereo unspecified),6160
18,Cc1cccc(NC(=O)CSc2nnc(CCCCCNC(=O)OC(C)(C)C)o2)c1C,20100 (active)
19,Cc1cc(S(=O)(=O)NCc2ccccn2)c(Cl)cc1Cl,3790
